Screening results: PubChem BioAssay, National Center for Advancing Translational Sciences (NCATS)
Most compounds without a hit are left out; they make up all but 19% or so of the library.
ELG1 DNA repair = blocks ELG1-dependent DNA repair in HEK293T cells. HEK293T ELG1-luciferase reporter, luminescence, 16 h; DNA damage induced by 5-fluorouridine. Potency, µM (highest dose often 46.1 µM), for inactives: at the top dose activity change, negative = inhibition, hits mostly inhibitors. hit rate 2.3% among 330,000. AID 504467; note: potency is the fitted concentration of half-maximal effect; nearly all actives have a fitted effect of over 55% in size
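DMSO vehicle served as the neutral condition. Each well held 2,000 cells given 5-fluorouridine plus compound; after 16 hr at 37 °C/5% CO2, ONE-Glo was added and luciferase measured 30 min later.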
HT1080NT lethal = kills 2HG-producing HT-1080-NT fibrosarcoma cells; HT-1080-NT fibrosarcoma viability, CellTiter-Glo ATP luminescence, 48 h; Potency, µM (doses to about 46.1 µM), without a hit: top-dose activity, negative = less viability, actives largely listed as cytotoxic; hit rate 1.6% among 360,000; AID 686970;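 note: NT is the 2HG producing partner of a matched IDH1 knockdown line; potency is the fitted concentration of half-maximal effect; 0% = DMSO-treated cells and -100% = media-only wells without cells; nearly all actives have a fitted effect of over 55% in size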
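Luminescent CellTiter-Glo readout after 48 hours of compound exposure at 37 degrees C defined viability of HT-1080-NT cells. Activity was normalized to DMSO wells and cell-free media wells; concentration-response curves were fitted and assigned curve classes.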
IL-1B inflam inh = blocks inflammasome-driven IL-1 beta release. hit rate 4.7% among 360,000. THP-1 LPS/ATP IL-1B secretion, AlphaLISA, 16 h; stronger effect = lower value. activity change, % at 57.5 µM; in the data active = activity change below about -50%; inconclusive = mostly about -30% to -49%
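Secreted IL-1B measured by AlphaLISA bead assay after 16 h compound exposure of THP-1 cells; compounds (final up to 57.5 uM) added 1 h before LPS (250 ng/mL) and ATP (1.25 mM) stimulation; lower signal means less secretion.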
HT1080 IDH1KD tx = HT-1080 IDH1 knockdown cell toxicity (counter line); hit rate 2% among 360,000; Potency, µM (doses to about 46.1 µM), without a hit: at the highest dose activity, negative = toxicity, most hits filed as cytotoxic; AID 686971; HT-1080 IDH1 knockdown viability, ATP luminescence, 48 h;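 note: potency is the fitted concentration of half-maximal effect; 0% = DMSO wells and -100% = cell-free medium wells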
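IDH1KD HT-1080 cells, 750/well, RPMI + 5% FBS; compound pinned after 2 h settling; 48 h, 37 °C; CellTiter-Glo luminescence; % activity normalised to DMSO and no-cell wells; curves fitted, classed by r2 and efficacy.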
DT40 TDP1 no CPT = qHTS for Inhibitors of human tyrosyl-DNA phosphodiesterase 1 (TDP1): qHTS in cells in absence of CPT; DT40 Tdp1-/- hTDP1 cells, no CPT, ATP luminescence, 48 h; Potency, µM (doses to about 46.2 µM), without a hit: at the top dose activity change, negative = growth inhibition, most hits filed as inhibitors; hit rate 15% among 420,000; note: potency is the fitted concentration of half-maximal effect; nearly all actives have a fitted effect of over 55% in size
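Chicken DT40 Tdp1-/- cells stably complemented with human TDP1 were seeded at 400 cells/well with DMSO in place of 20 nM camptothecin. After compound pinning, cells grew at least 48 hr at 37 °C; viability read by CellTiter-Glo luminescence.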
TDP1 cell CPT = DT40-hTDP1 cell growth loss with CPT | chicken DT40 Tdp1-/-;hTDP1 cells + 20 nM CPT, ATP luminescence, 48 h | Potency, µM (doses to about 46.2 µM), for the others: at the top dose activity change, negative = growth inhibition, most hits filed as inhibitors | hit rate 12% among 420,000 | AID 686979; note: potency is the fitted concentration of half-maximal effect; nearly all actives have a fitted effect of over 55% in size
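Chicken DT40 Tdp1-/- cells complemented with human TDP1, 400 cells/well, exposed to compounds plus 20 nM camptothecin for at least 48 h at 37 C; viability read as ATP content by CellTiter-Glo luminescence.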
The depositor's hits bear a star; ? = inconclusive; nt = no result shown; ! = a repeat was not active. Unless noted, calls come from the whole dose curve; as a rule, active = well fitted curve in the direction sought with a large enough effect; inconclusive = small, poorly fitted or top-dose-only effect, or another doubt; inactive = no such curve, though single readings can be large; an effect the other way counts as inactive or inconclusive. Unless noted, % is set by controls: 0 for no effect and ±100 for the full control effect.

SMILES | ELG1 DNA repair | HT1080NT lethal | IL-1B inflam inh | HT1080 IDH1KD tx | DT40 TDP1 no CPT | TDP1 cell CPT
Cc1ccc(SCC(=O)Nc2ccc(S(=O)(=O)Nc3nccs3)cc2)cc1 | 3.5% | 3.5% | -10.7 | 3.0% | 3.66µM* | ?
CN(Cc1ccco1)C(=O)CC[C@H]1O[C@@H](n2ccc(=O)[nH]c2=O)[C@H](O)[C@@H]1O | nt | 2.8% | -12.1 | 16.5% | -2.8% | -14.1%
Clc1ccc2nc(CN3CCCc4ccccc43)cn2c1 | 21.2% | ? | -78.4* | ? | 18.4µM* | 13µM*
O=C(c1cccc(F)c1)N1CCC2(CC1)CN(c1cccc(-c3ccccc3)c1)C2 | nt | nt | nt | nt | 16.4µM* | ?
COc1cc(O)ccc1-c1nc2ccc(Br)cn2c1Nc1ccccc1C | nt | nt | nt | nt | 9.2µM* | 20.6µM*
COc1cc(C(C#N)N2CCC(c3ccccc3)=N2)ccc1O (stereo not drawn) | 24.2% | 19.2% | -12.4 | 5.4% | -28.2% | ?
Oc1ccc(C[C@H]2CN([C@@H](Cc3cccc(O)c3)CN3CCC[C@@H]3CN3C(=S)NC[C@@H]3Cc3ccccc3)C(=S)N2CC2CCCCC2)cc1 | nt | 18.4µM* | -11.8 | 23.1µM* | 2.91µM* | 3.66µM*
Cc1csc(Nc2cccc3ccccc23)n1 | ? | -5.4% | 0.0 | 0.9% | -22.7% | -15.1%
Cc1nc(NC2=NCN(CCCN3CCOCC3)CN2)nc2c(C)cccc12 | -4.6% | -5.3% | -60.7* | -13.0% | 16.4µM* | ?
O=C(/C=C/c1ccccn1)c1ccc(Br)cc1O | 2.0% | 4.3% | -21.6 | 8.1% | 18.4µM* | 20.6µM*
Cc1ccc(-n2ncc(C(=O)NCc3ccccc3C)c2-n2cccc2)cc1 | nt | nt | nt | nt | 23.1µM* | ?
CCOC(=O)C1(Cc2cccc(OC)c2)CCCN(C(=O)CCN2CCCO2)C1 (stereo not drawn) | ? | 28.4% | 5.7 | 0.8% | 2.7% | -24.0%
O=C(Nc1ccc(F)cc1)Nc1ccc(N2CCCC2)c(S(=O)(=O)Nc2ccccc2Cl)c1 | ? | ? | -59.9* | 23.1µM* | 23.1µM* | 23.1µM*
CCOc1cc(C2C(C#N)=C(N)OC(C)=C2C(C)=O)c(Br)c(Br)c1OC(C)C (stereo not drawn) | -28.9% | 7.31µM* | 0.0 | 14.6µM* | 4.61µM* | 4.61µM*
CCOc1ccc(NC(=O)Cn2cc(C(=O)c3ccco3)c3ccccc32)cc1 | -6.8% | 1.6% | 28.6 | 7.0% | ? | -27.8%
CN(C)C(CNc1ncccn1)c1ccccc1 (stereo not drawn) | 0.0% | 26.1% | -2.8 | 19.1% | -19.8% | -13.2%
CC(=O)Nc1ccccc1OCC(=O)NC(C)c1ccc(F)cc1 (stereo not drawn) | -2.9% | 3.7% | -8.9 | -18.8% | ? | 13µM*
Cc1ccc(NC(=O)C2CCN(S(=O)(=O)c3ccc(N4CCCC4=O)cc3)CC2)cc1Cl | ? | ? | -5.4 | ? | 4.11µM* | 5.8µM*
COc1ccc(/C(C)=N\O)cc1OC | -2.5% | 1.2% | 0.7 | 6.7% | -17.5% | 1.7%
CCCCCCCCNCCS(=O)(=O)NCc1ccc(OC)cc1 | nt | -7.1% | -50.3* | -10.3% | ? | ?
COc1ccc(/C=C2\C(=O)N(Cc3ccc(F)cc3)CC(=O)N2Cc2ccccc2)cc1 | ? | -20.4% | -20.2 | -23.4% | 25.9µM* | 23.1µM*
O=C(Cc1cccs1)NC1CC(=O)N(c2ccc(F)cc2)C1 (stereo not drawn) | nt | nt | nt | nt | 3.8% | -7.9%
CCOC(=O)[C@]12CCC=C1N(Cc1ccco1)C(=O)[C@H](CC(=O)NCCCN1CCCC1=O)C2 | nt | 15.4% | 39.8 | 1.9% | -0.2% | -0.5%
O=c1c2ccsc2ncn1Cc1ccc(Cl)cc1 | -5.4% | -12.4% | -2.4 | -6.7% | 18.4µM* | ?
